High-throughput results from PubChem.
A selection: hits, their analogues and other compounds. The true share with any hit is near 3.8%.
697 NFkB inh = inhibitors of PMA/ionomycin-induced NF-kB reporter, 697 cells, primary screen, B-cell NF-kB inhibitor project, cell-based, luminescence, uHTS; inhibition, % at 4 µM; hit rate 0.33% among 330,000; 697 B-cell NF-kB luciferase reporter, 16 h; in the data active = inhibition above about 35%
Mdm2-MdmX inh = inhibitors of human Mdm2-MdmX association, primary screen, cell-based, luminescence, split luciferase, SaOS-2, uHTS. SaOS-2 split-luciferase Mdm2/MdmX complementation. inhibition, % at 8 µM. Protein Mdm4 (Homo sapiens) + E3 ubiquitin-protein ligase Mdm2 (Homo sapiens), …. hit rate 3% among 330,000;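 active = inhibition of at least 50% at 8 µM in the primary screen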
Jurkat NFkB inh = inhibitors of induced NF-kB luciferase reporter, primary screen, TCR NF-kB activation inhibitor project, cell-based, luminescence, uHTS | hit rate 0.53% among 330,000 | Jurkat, PMA/ionomycin-induced NF-kB luciferase reporter | inhibition, % at 4 µM; in the data active = inhibition above about 50%
Bfl-1 A1 inh = caspase 3/7 activation in MEF A1-2A-BIM cells, primary screen, A1 inhibitor project, cell-based, luminescence, HTS | AID 2462, 2010 | hit rate 0.066% among 330,000 | caspase activation, % (test concentration not listed) | Caspase-Glo 3/7 luminescence, 3 h; percent of clofoctol response, vehicle zero;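 active = over half of replicate activation scores above 10%, or exactly half above 10 with the replicate mean above 10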
NTR1 ag = agonists of human NTR1, primary screen, imaging, U2OS cells, beta-arrestin-GFP, high content; Neurotensin receptor type 1 (Homo sapiens), P30989; NTR1-U2OS beta-arrestin-GFP spot imaging, agonist mode; activation, % at 20 µM; hit rate 0.17% among 330,000;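 active = activation at or above 40% of the spot to cytoplasm intensity ratio, with at least 20 cells analyzed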
Target sequence (P30989 whole entry, looked up): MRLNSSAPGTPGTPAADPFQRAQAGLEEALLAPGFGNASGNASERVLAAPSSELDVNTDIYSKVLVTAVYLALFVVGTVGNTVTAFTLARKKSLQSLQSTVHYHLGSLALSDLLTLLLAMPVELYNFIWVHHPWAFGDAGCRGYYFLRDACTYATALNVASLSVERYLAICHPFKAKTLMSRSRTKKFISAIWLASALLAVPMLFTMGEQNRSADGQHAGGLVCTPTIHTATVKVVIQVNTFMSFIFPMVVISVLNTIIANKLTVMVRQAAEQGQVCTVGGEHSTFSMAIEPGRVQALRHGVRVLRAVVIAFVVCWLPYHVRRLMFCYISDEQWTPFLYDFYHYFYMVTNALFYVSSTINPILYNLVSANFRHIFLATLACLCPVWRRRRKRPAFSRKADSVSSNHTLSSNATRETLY
Beta apoptosis = inhibitors of cytokine-induced beta cell apoptosis, primary screen, luminescence; INS-1E cytokine-induced death, ATP luminescence, 48 h; percent of positive-control rescue, neutral wells zero; protection from apoptosis, % (test concentration not listed); hit rate 0.8% among 300,000;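 active = Every replicate reaches about 75%, or at least half do and their mean reaches it too, limit read from the data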;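 also: higher means more ATP so stronger rescue from cytokine killing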
Mdm2-MdmX conf = Mdm2-MdmX complex disruptors, retested hits, confirmation, luminescence, single concentration; hit rate 55% among 10,000; inhibition, % at 8 µM; Mdm2-MdmX binding, luminescent assay; shares compounds with Mdm2-MdmX inh; in the data active = inhibition above about 40%
Full FLuc ctr = full-length luciferase signal inhibition, confirmation, counter-screen for Mdm2/MdmX interaction inhibitor project, cell-based, single concentration, SaOS-2. AID 504607, 2011. inhibition, % at 8 µM. shares compounds with Mdm2-MdmX inh. hit rate 77% among 6,200. SaOS-2 full-length luciferase counterscreen, luminescence;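 active = mean inhibition at 8 µM reaching about 37%, which flags the compound as non-specific, limit read from the data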;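 also: p53-null SaOS-2 cells with luciferase driven by a doxycycline-inducible promoter; compound on cells about two nights before reading with doxycycline added after day one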
Of the large screens only hits and unclear results are named; the others gave an inactive call (follow-up assays come after a bar, where shown).

CCOC(=O)c1c(NC(=O)c2ccccc2)sc2c1CCc1ccccc1-2	none
COc1cc(C(=O)Oc2c(CN3CCOCC3)cc(Cl)c3cccnc23)cc(OC)c1OC	Mdm2-MdmX inh 65.2, Beta apoptosis 92.9 | Mdm2-MdmX conf 46.0 | Full FLuc ctr 38.6
CNc1ccccc1C(=O)OC(C)C(=O)Nc1ccc(Cl)cn1 (centres undefined)	Mdm2-MdmX inh 91 (no result: Beta apoptosis) | Mdm2-MdmX conf 83 | Full FLuc ctr 113
COC1(OC)C(/C=C/c2ccc(C)cc2)C(C#N)(C#N)C1(OC)OC (centres undefined)	Mdm2-MdmX inh 85 | Mdm2-MdmX conf 43 | Full FLuc ctr inactive
O=C(c1cccs1)N1CCN(c2nnc(-c3ccccc3)c3ccccc23)CC1	none
CCN(CC)c1ccc(/C=N/NC(=O)c2c(Cl)cnn2C)c(O)c1	Mdm2-MdmX inh 71, Beta apoptosis 95 | Mdm2-MdmX conf 81 | Full FLuc ctr inactive
CN(CC(=O)Nc1ccccc1Cl)C(=O)CSc1nnc(N)s1	none
CCN1CCN(C(=O)C(Cc2ccccc2)NC(=O)c2ccc(Cl)c(S(=O)(=O)N(C)C)c2)CC1 (centres undefined)	none
Cc1nc(C(=O)NCc2ccccc2)sc1C1(C)CC(c2cccc([N+](=O)[O-])c2)=NO1 (centres undefined)	Mdm2-MdmX inh 63.9 | Mdm2-MdmX conf inactive
CN(CC(=O)Nc1ccccc1Br)C(=O)c1cc(Cl)nc2ccccc12	none
Cc1ccc(C)c(OCCn2cc(C(=O)O)c3ccccc32)c1	none
CCc1ccc(S(=O)(=O)N2CCN(c3ncccn3)CC2)cc1	none
On1c(-c2ccc(Cl)cc2)nc2ccccc21	none
O=C(CCCN1C(=O)c2ccccc2C1=O)NCc1cccnc1	none
CCC(=O)Nc1cccc(-c2ccc(N3CCN(C)CC3)nn2)c1	none
CN(C)CC/C=C1\c2ccccc2Sc2cc(F)c(Cl)cc21	Mdm2-MdmX inh 65.5 | Mdm2-MdmX conf inactive | Full FLuc ctr 78.1
NC(=O)c1sc2nc3c(c(-c4ccco4)c2c1N)CCCC3	Mdm2-MdmX inh 61 | Mdm2-MdmX conf 67 | Full FLuc ctr 37
CCc1ccc(-c2nnn(CCC#N)n2)cc1	none
O=c1c2ccccc2ncn1Cc1ccc2c(c1)OCO2	none
Nc1nc(-c2cc(O)ccc2[N+](=O)[O-])cc(-c2ccccc2)c1[N+](=O)[O-]	Mdm2-MdmX inh 64.7 | Mdm2-MdmX conf 57.1 | Full FLuc ctr 54.0
O=C(OCCNc1nc(-c2ccccc2)nc2ccccc12)c1cccnc1	none
CCn1cc(C(=O)NCCCN2CCCC(C)C2)c(=O)c2cc(S(=O)(=O)N3CCc4ccccc4C3)ccc21 (centres undefined)	Mdm2-MdmX inh 83 | Mdm2-MdmX conf inactive
CCn1c(COc2cccc(OC)c2)nnc1SCC(=O)NCC1CCCO1 (centres undefined)	none
Cc1ccc(-c2ccccc2[C@@H]2C[C@H]3CN(C)C(=O)[C@]34CCCN24)o1	none
Cc1ccc(NC(=O)C[n+]2cc(-c3ccc(C)cc3)n3c2CCC3)cc1	none
C[C@@H]1CN([C@H](C)CO)C(=O)c2cc(NC(=O)Nc3ccc(C(F)(F)F)cc3)ccc2O[C@H]1CN(C)Cc1ccc(Cl)c(Cl)c1	Mdm2-MdmX inh 98 (no result: Bfl-1 A1 inh, Beta apoptosis) | Mdm2-MdmX conf 47 | Full FLuc ctr inactive
COc1ccc(C/C(N)=N/OC(=O)c2ccc(Cl)cc2)cc1	none
Cc1ccc2c(c1)c1c(n2CC(O)CNC(CO)(CO)CO)CCCC1 (centres undefined)	none
Cc1nn(C)c(C)c1NC(=O)CSc1nc(Cc2ccccc2)nc2c1cnn2-c1ccccc1	Mdm2-MdmX inh 94.2 | Mdm2-MdmX conf 57.1 | Full FLuc ctr 102.8
Cc1cc(C(=O)Cn2ncc(Cl)c(Cl)c2=O)c(C)n1CC(F)(F)F	Mdm2-MdmX inh 98 (no result: Beta apoptosis) | Mdm2-MdmX conf 67 | Full FLuc ctr inactive
COc1ccccc1C(=O)Nc1cccc2cccnc12	none
COc1cc(CNCCO)cc(Cl)c1OCc1ccccc1Cl	none
CCOc1cc(CNCCCN2CCOCC2)cc(Br)c1OCc1ccccc1Cl	Mdm2-MdmX inh 92 | Mdm2-MdmX conf inactive | Full FLuc ctr 52
O=C(NC1CCCCC1)c1sc(=S)n2c1[nH]c(=O)c1ccccc12	Mdm2-MdmX inh 70.5 | Mdm2-MdmX conf inactive
CCCc1nnc(NC(=O)c2nc(S(=O)(=O)Cc3cccc(C)c3)ncc2Cl)s1	Mdm2-MdmX inh 90.0, Bfl-1 A1 inh inconclusive | Mdm2-MdmX conf inactive | Full FLuc ctr inactive
COc1ccc(Nc2nnc(SCC(=O)NC3CCS(=O)(=O)C3)s2)cc1 (centres undefined)	none (no result: Bfl-1 A1 inh, Beta apoptosis)
COc1ccccc1C1CCCN1Cc1nc(-c2ccc(C)s2)oc1C (centres undefined)	Mdm2-MdmX inh 75 | Mdm2-MdmX conf 66 | Full FLuc ctr 52
COc1ccccc1C(=O)Nc1ccc2c(c1)nc(CCNC(=O)c1ccco1)n2C	Mdm2-MdmX inh 67 | Mdm2-MdmX conf 53 | Full FLuc ctr 66
CCC(C)(C)NC(=O)C(c1cccc(OC)c1OC)N(C(=O)CCC(=O)Nc1cc(C)on1)c1ccc2c(c1)OCCO2 (centres undefined)	none
CCN(c1ccccc1)S(=O)(=O)c1ccc(Cl)c(NC(=O)c2ccc(=O)[nH]n2)c1	Mdm2-MdmX inh 53 | Mdm2-MdmX conf inactive
Cc1ccc(-c2nc(NC(=O)c3nn(C)cc3[N+](=O)[O-])sc2C)cc1	Mdm2-MdmX inh 79.3, Bfl-1 A1 inh 11.4, Beta apoptosis 116.0 | Mdm2-MdmX conf 99.7 | Full FLuc ctr 52.7
COc1ccc(-c2sc3ccccc3c2-c2ccc(O)cc2)cc1	none
COc1cc(-c2nc(-c3ccc(NC(=O)c4ccc5c(c4)OCO5)cc3)no2)cc(OC)c1OC	Mdm2-MdmX inh 83 | Mdm2-MdmX conf 77 | Full FLuc ctr 44
Cc1cc(NC(=O)C2CCCC2)n(-c2nc3ccccc3[nH]2)n1	Mdm2-MdmX inh 53 | Mdm2-MdmX conf 41 | Full FLuc ctr 63
COc1ccc(NC(=O)c2ccc(-c3ccc(-c4noc(C)n4)cc3C)cc2)cc1N1CCN(C)CC1	Mdm2-MdmX inh 99 | Mdm2-MdmX conf inactive
CCn1cc(C(=O)NCCCN2CC(C)CC(C)C2)c(=O)c2cc(S(=O)(=O)N(C)C)ccc21 (centres undefined)	none
COc1ccc(OC)c(Nc2ncnc3ccc(Br)cc23)c1	Mdm2-MdmX inh 51 | Mdm2-MdmX conf inactive
